We go through eight compounds from PubChem BioAssay.

Activity calls are given as the source filed them.

Experiment [1] in a line: E. coli DRC41 culture turbidity changes, primary screen, E. coli filamentation inducer project, strain DRC41, OD650, 48 h (AID 1152).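 Also: E. coli MC1000 strain DRC41 lacking acrAB efflux pump and sulA.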 As to conditions: E. coli DRC41 (acrAB sulA), higher = more signal, called active from +8 up or from −8 down.
The nature of experiment [2]: small-molecule binders of probe aLefty1, primary screen, biochemical, small-molecule microarray, 635/667 nm fluorescence (AID 1153).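 Also: score merges spot fluorescence with signal-to-noise ratio from the scanned slide images.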 Conditions: higher = more signal.
The nature of experiment [3]: PSAC antagonists in infected red cells, primary screen, cell-based, P. falciparum Indochina, OD700, 1 h (AID 1154). As to conditions: P. falciparum Indochina infected RBC osmotic lysis, higher = more signal, called active from +8 up or from −8 down.
The nature of experiment [4]: PSAC antagonists in infected red cells, primary screen, cell-based, P. falciparum Indochina, OD700, 2 h (AID 1155).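 Also: lysis reports solute entry through the parasite surface anion channel PSAC; channel blockers reduce lysis of infected cells.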 As to conditions: P. falciparum Indochina infected erythrocytes, osmotic lysis OD700; higher = more signal, called active from +8 up or from −8 down.
A short description of experiment [5]: osmotic lysis modulators in infected erythrocytes, primary screen, PSAC antagonist project, cell-based, P. falciparum Indochina, OD700, 3 h (AID 1156). Conditions: higher = more signal, called active from +8 up or from −8 down.
Experiment [6] is described as follows: PSAC antagonists in infected red cells, primary screen, cell-based, P. falciparum Indochina, OD700, 18 h (AID 1157). As to conditions: P. falciparum Indochina infected erythrocytes, osmotic lysis OD700, 18 h; higher = more signal, called active from +8 up or from −8 down.
Experiment [7] can be described thus: modulators of S6 phosphorylation in cells, primary screen, cell-based, A549, cytoblot, luminescence, serum-stimulated (AID 1158).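 Also: serum-stimulated A549 lung adenocarcinoma cells; signal is phosphorylated S6 detected by cytoblot immunostaining with HRP secondary.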 As to conditions: A549 phospho-S6 cytoblot, 5 h, higher = more signal.
Experiment [8] concerns the target NADPH oxidase 2 (Homo sapiens) (UniProt P04839). Briefly: NOX2-dependent H2O2 signal modulators, primary screen, NOX inhibitor project, cell-based, HEK293-NOX2, PMA-stimulated, Amplex Red fluorescence (AID 1159). Also: test concentration not given here. Conditions: 45 min, higher = more signal, called active from +8 up or from −8 down.
Experiment [9] deals with NADPH oxidase 4 (Homo sapiens) (UniProt Q9NPH5). Briefly: NOX4-dependent H2O2 signal modulators, primary screen, NOX inhibitor project, cell-based, HEK293-NOX4, tetracycline-induced, Amplex Red fluorescence (AID 1160). Conditions: 45 min, higher = more signal, called active from +8 up or from −8 down.
The target in experiment [10] is NADPH oxidase 5 (Homo sapiens) (UniProt Q96PH1). The experiment in a line: NOX5-dependent H2O2 signal modulators, primary screen, NOX inhibitor project, cell-based, HEK293-NOX5, Amplex Red fluorescence (AID 1161). Conditions: HEK293-NOX5, ionomycin, 45 min, higher = more signal.
Experiment [11] can be described thus: A549 cell viability effects, profiling panel, calcein-AM fluorescence, 48 h, basal (AID 1162). Also: test concentration not given here. Conditions: higher = more signal.
Experiment [12] can be described thus: adipocyte viability effects, profiling panel, cell-based, 3T3-L1 adipocytes, calcein-AM fluorescence, 48 h, basal (AID 1163). Also: test concentration not given here. Conditions: 3T3-L1 adipocytes viability, higher = more signal.
Experiment [13] in a line: HepG2 cell viability effects, profiling panel, calcein-AM fluorescence, 48 h, basal (AID 1164). Also: test concentration not given here. Conditions: higher = more signal.
Experiment [14] in a line: MM1S cell viability effects, profiling panel, calcein-AM fluorescence, 48 h, basal (AID 1165).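 Also: viability of MM1S multiple myeloma cells under basal unstimulated conditions; test concentration not given here.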 As to conditions: higher = more signal.
Experiment [15] is described as follows: basal RPMI8226 viability, no added stimulus, profiling panel, cell-based, calcein-AM fluorescence, 48 h, PK04 Diversity Set (AID 1166).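 Also: cells grown under basal conditions without added stimulus; test concentration not given here.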 Conditions: RPMI8226 myeloma viability, higher = more signal.
Experiment [16] is described as follows: basal HepG2 mitochondrial membrane potential changes, profiling panel, cell-based, JC-1 fluorescence, 24 h, 100 nL compound (AID 1167). Also: test concentration not given here. As to conditions: higher = more signal.
The nature of experiment [17]: basal 3T3-L1 adipocyte mitochondrial potential changes, profiling panel, cell-based, JC-1 fluorescence, 3T3-L1 adipocytes, 24 h, 100 nL compound (AID 1168). Also: test concentration not given here. As to conditions: JC-1 mitochondrial fluorescence, higher = more signal, called active from +8 up or from −8 down.
The nature of experiment [18]: basal RPMI8226 mitochondrial membrane potential changes, profiling panel, cell-based, JC-1 fluorescence, 24 h, 100 nL compound (AID 1169). Also: test concentration not given here. Conditions: RPMI8226 myeloma, JC-1 mitochondrial potential fluorescence, higher = more signal.
Experiment [19] in a line: basal MM1S mitochondrial membrane potential changes, profiling panel, cell-based, JC-1 fluorescence, 24 h, 100 nL compound (AID 1170). Also: test concentration not given here. Conditions: higher = more signal.
A short description of experiment [20]: A549 lung cancer cell viability effects, profiling panel, resazurin fluorescence, 24 h, PK04 Diversity Set (AID 1171). Also: test concentration not given here. Conditions: higher = more signal, called active from +8 up or from −8 down. In general terms: Alamar Blue is a resazurin reagent that responds to reducing activity.

NADPH oxidase 5 (Homo sapiens), sequence (Q96PH1 whole entry, looked up): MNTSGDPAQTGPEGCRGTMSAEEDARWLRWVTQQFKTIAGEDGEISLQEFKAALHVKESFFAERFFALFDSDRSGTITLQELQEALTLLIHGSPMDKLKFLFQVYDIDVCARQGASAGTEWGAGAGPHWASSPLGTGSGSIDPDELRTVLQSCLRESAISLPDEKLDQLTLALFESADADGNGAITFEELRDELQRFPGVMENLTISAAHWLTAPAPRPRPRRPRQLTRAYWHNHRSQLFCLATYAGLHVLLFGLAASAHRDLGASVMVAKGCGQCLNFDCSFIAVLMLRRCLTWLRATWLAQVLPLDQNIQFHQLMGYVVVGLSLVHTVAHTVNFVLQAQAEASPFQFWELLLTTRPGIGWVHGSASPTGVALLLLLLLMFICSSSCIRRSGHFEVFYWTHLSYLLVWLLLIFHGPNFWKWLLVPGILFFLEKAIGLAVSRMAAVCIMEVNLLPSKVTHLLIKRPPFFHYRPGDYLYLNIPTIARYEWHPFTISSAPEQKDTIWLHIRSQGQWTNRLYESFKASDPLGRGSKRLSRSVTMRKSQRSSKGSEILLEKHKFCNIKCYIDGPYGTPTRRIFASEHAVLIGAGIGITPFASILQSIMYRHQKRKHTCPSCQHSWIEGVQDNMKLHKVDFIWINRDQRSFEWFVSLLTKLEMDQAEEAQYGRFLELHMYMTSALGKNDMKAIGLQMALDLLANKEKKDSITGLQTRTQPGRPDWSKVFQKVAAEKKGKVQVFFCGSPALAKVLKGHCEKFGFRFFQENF
NADPH oxidase 2 (Homo sapiens), sequence (P04839 whole entry, looked up): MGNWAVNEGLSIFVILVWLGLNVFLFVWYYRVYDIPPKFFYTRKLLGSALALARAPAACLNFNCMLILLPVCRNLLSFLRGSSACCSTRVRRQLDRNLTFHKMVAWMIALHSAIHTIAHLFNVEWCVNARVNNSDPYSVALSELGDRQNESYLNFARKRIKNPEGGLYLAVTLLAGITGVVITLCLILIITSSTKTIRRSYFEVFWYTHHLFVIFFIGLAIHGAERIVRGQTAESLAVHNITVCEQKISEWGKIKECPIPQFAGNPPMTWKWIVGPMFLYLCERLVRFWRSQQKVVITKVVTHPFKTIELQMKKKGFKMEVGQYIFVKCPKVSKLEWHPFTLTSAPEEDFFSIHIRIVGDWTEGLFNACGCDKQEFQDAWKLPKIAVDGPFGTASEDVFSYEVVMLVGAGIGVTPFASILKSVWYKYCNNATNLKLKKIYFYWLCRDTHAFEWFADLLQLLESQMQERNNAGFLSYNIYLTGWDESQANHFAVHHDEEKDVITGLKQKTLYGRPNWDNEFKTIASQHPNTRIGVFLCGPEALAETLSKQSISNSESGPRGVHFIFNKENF
NADPH oxidase 4 (Homo sapiens), sequence (Q9NPH5 whole entry, looked up): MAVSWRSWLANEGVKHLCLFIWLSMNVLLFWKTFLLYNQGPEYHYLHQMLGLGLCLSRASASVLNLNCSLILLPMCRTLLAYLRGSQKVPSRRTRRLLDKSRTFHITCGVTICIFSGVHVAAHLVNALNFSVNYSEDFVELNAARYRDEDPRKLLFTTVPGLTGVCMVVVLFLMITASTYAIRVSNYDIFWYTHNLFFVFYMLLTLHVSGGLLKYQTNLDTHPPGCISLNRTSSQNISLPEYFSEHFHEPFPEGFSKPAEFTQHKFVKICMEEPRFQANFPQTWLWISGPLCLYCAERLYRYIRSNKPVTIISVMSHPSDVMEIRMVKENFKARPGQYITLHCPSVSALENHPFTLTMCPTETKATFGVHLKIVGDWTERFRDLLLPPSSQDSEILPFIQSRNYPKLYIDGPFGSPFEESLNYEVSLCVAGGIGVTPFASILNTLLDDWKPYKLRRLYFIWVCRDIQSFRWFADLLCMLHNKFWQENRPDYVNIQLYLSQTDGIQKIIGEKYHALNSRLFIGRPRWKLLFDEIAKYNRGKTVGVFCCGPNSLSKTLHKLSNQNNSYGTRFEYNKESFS

As to `CC(C)=CCCC(C)=CCON=C1C[C@@H](O)[C@@H](O)[C@@H]2[C@@H]3C(=O)N(Cc4ccccc4)C(=O)[C@@H]3CC[C@@H]12`, the z-score in experiment [1] was -0.0866 (inactive); in experiment [3], 0.391 (inactive); in experiment [4] it was 0.239 (inactive); in [5], 0.0336 (inactive); in experiment [6], -0.0646 (inactive); in [7], -0.444. For the same compound, the z-score in [8] is 0.0415 (inactive); in [9] it was 0.836 (inactive); in experiment [10], -0.0355; in experiment [11] it was 0.123; in experiment [12], -0.827; in [13], -1.45. Further, the z-score is 0.732 in experiment [14]; 0.107 in [15]; 0.786 in [16]; 0.199 (inactive) in [17]; -0.11 in experiment [18]; -0.689 in experiment [19]. Also, the z-score in experiment [20] is 0.708 (inactive). Besides, the composite z-score in [2] was -0.241.
Turning to `COc1cc(O)c(C(=O)C=Cc2ccc3c(c2)OCO3)c(OC)c1`, the z-score was -0.59 (inactive) in [1]; 18.9 (active) in [3]; 2.42 (inactive) in experiment [4]; 0.484 (inactive) in experiment [5]; 0.885 (inactive) in experiment [6]; -0.523 in experiment [7]. For the same compound, the z-score is 0.0679 (inactive) in experiment [8]; 0.142 (inactive) in [9]; -0.0252 in experiment [10]; -0.553 in experiment [11]; 0.154 in experiment [12]; -0.932 in experiment [13]. Moreover, the z-score in [14] is -1.62; in [15], -1.36; in [16], -0.591; in [17], -0.646 (inactive); in experiment [18], -0.23; in experiment [19], -0.533. The z-score in [20] was 0.0731 (inactive). In experiment [2], this compound displayed a composite z-score of 0.0056.
As to `O=C1[C@H]2[C@H]3[C@H](O)[C@H](O)CC(=NOCc4ccccc4)[C@H]3CC[C@H]2C(=O)N1Cc1ccc2c(c1)OCO2`, the z-score in [1] was -1.06 (inactive); in experiment [3] it was 19.4 (active); in experiment [4], 2.12 (inactive); in [5] it was 0.686 (inactive); in experiment [6], 0.599 (inactive); in [7], -0.702. Moreover, the z-score in [8] was 0.414 (inactive); in [9], -0.0657 (inactive); in experiment [10] it was -2.61; in [11], 0.446; in experiment [12], 0.717; in [13] it was -1.25. In addition, the z-score was 0.424 in [14]; -1.69 in experiment [15]; 0.701 in [16]; -0.802 (inactive) in [17]; 0.0189 in [18]; 0.349 in [19]. Besides, in experiment [20], the z-score is 0.392 (inactive). For the same compound, the composite z-score in experiment [2] is -0.147.
`CCCNC(=O)OC[C@H]1O[C@H](CCON=Cc2ccc(C(=O)N3[C@H](c4ccc(C)cc4)[C@@H](C)CC[C@H]3C(=O)OC)cc2)C=C[C@@H]1Oc1ccc(OC)cc1`: the z-score was 0.33 (inactive) in experiment [1]; 1.21 (inactive) in [3]; 0.674 (inactive) in [4]; 0.0952 (inactive) in experiment [5]; 0.612 (inactive) in experiment [6]; -0.619 in [7]. The z-score in experiment [8] is 0.725 (inactive); in experiment [9], 0.611 (inactive); in experiment [10], 0.393; in [11] it was -0.167; in experiment [12], 0.885; in [13], -0.0578. Also, the z-score is -0.164 in [14]; -0.581 in experiment [15]; 2.75 in experiment [16]; -3.26 (inactive) in [17]; 0.694 in [18]; 0.235 in [19]. Besides, the z-score in experiment [20] was -0.471 (inactive). The compound further gave a composite z-score in experiment [2] of -0.16.
In the case of `COC(=O)C1=C(C)N(Cc2ccccc2)[C@]23O[C@](C(=O)OC)(C(=O)N2[C@@H]1c1ccccc1)C(C(=O)OC)=C3C(=O)OC`, the z-score in experiment [1] was 0.214 (inactive); in [3] it was 2.05 (inactive); in experiment [4], -0.468 (inactive); in experiment [5], 0.323 (inactive); in experiment [6], -1.52 (inactive); in [7], 2.22. The z-score is 0.826 (inactive) in experiment [8]; 0.109 (inactive) in [9]; 2.03 in [10]; -0.321 in experiment [11]; 1.48 in [12]; 0.0331 in experiment [13]. The z-score in experiment [14] is -1.45; in experiment [15], -3.2; in experiment [16], 0.483; in experiment [17], 0.725 (inactive); in [18], -0.256; in experiment [19], -0.239. The z-score in experiment [20] was -0.645 (inactive). For the same compound, the composite z-score in experiment [2] was found to be 0.0774.
For the compound `CON=C[C@@H](C)[C@H](OCc1ccccc1)C(C)C`, the z-score was -2.85 (inactive) in experiment [1]; 0.0221 (inactive) in [3]; 0.234 (inactive) in [4]; 0.718 (inactive) in experiment [5]; -1.37 (inactive) in experiment [6]; 0.564 in experiment [7]. The z-score in experiment [8] is -0.307 (inactive); in experiment [9], -1.21 (inactive); in [10] it was -0.786; in experiment [11] it was -1.1; in experiment [12] it was 0.425; in [13] it was -0.0832. Also, the z-score is -0.43 in [14]; -1.01 in [15]; 0.0714 in [16]; 0.634 (inactive) in experiment [17]; -0.408 in experiment [18]; 0.699 in [19]. The z-score in experiment [20] is 0.073 (inactive). In experiment [2], the composite z-score was -0.378.
For `CCN1C(=O)[C@H]2[C@H]3[C@H](O)[C@H](O)CC(=NNC(=O)OCc4ccc(OC)cc4)[C@@H]3CC[C@H]2C1=O`, the z-score was -0.382 (inactive) in experiment [1]; 1.09 (inactive) in [3]; 0.195 (inactive) in experiment [4]; -0.703 (inactive) in experiment [5]; 0.181 (inactive) in [6]; 0.117 in experiment [7]. The z-score is -0.13 (inactive) in experiment [8]; 0.659 (inactive) in experiment [9]; -0.0409 in experiment [10]; -0.241 in experiment [11]; -0.0397 in experiment [12]; -0.112 in experiment [13]. In addition, the z-score in experiment [14] is 0.0505; in [15], -0.788; in experiment [16], -0.586; in experiment [17] it was -0.66 (inactive); in experiment [18], -0.232; in [19], -0.0402. For the same compound, the z-score in [20] is 0.247 (inactive). In addition, the composite z-score in experiment [2] was 0.238.
Regarding `CCCNC(=O)OC[C@H]1O[C@H](CCON=C(C)C)C=C[C@@H]1Oc1ccc(OC)cc1`, the z-score in experiment [1] was -1.21 (inactive); in [3] it was 0.683 (inactive); in experiment [4], 0.411 (inactive); in experiment [5], -0.551 (inactive); in [6], 0.367 (inactive); in experiment [7], -0.131. The z-score in experiment [8] is -0.278 (inactive); in experiment [9], 0.389 (inactive); in experiment [10], -0.533; in [11], 0.171; in [12], 0.008; in experiment [13] it was -0.0737. In addition, the z-score was -0.39 in [14]; 0.0566 in [15]; -1.57 in [16]; -1.43 (inactive) in experiment [17]; 0.255 in [18]; 0.276 in experiment [19]. Besides, the z-score in experiment [20] is 0.095 (inactive). The compound also registered a composite z-score in [2] of 0.209.
